The nature of experiment [1]: cAMP Responsive Elements (CRE) small molecule antagonists, cell-based qHTS assay: qHTS cell viability counter screen (AID 2060913). Further: nearly all actives have a fitted effect of over 40% in size. In a few lines:
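Cytotoxicity read in the same wells as the CRE-bla HEK293T antagonist assay: after 3 h compound with 0.25 uM NKH477 final and 2 h beta-lactamase substrate, CellTiter-Glo luminescence measured.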

A short description of experiment [2]: cAMP Responsive Elements (CRE) small molecule agonists, cell-based qHTS assay: qHTS cell viability counter screen (AID 2060914). Further: nearly all actives have a fitted effect of over 50% in size. The gist of the method:
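Cytotoxicity was measured as ATP luminescence (CellTiter-Glo, 30 min at room temperature) in the same wells as the CRE-bla FRET read-out. HEK293T CRE-bla cells had 3 h compound exposure at 37C/5% CO2.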
(In general: In qHTS, concentration-response curves come from the screen itself.)

Molecules are shown by their SMILES. Results filed as inconclusive are left out. Unmarked numbers belong to inactive results. Activity calls are given as the source filed them. The call rests on the fitted dose curve; in most records, active means well fitted cell-killing curve with a large enough effect in the repeat runs; inconclusive means weak or mixed curves, or effect the other way; inactive means flat fitted curve, though single readings scatter.
On the % scale 0 is the no-effect control and ±100 the full control effect.

Regarding `CC1(C)[C@H](C(=O)O[C@H](C#N)c2cccc(Oc3ccccc3)c2)[C@@H]1/C=C(\Cl)C(F)(F)F`, the Potency entry in experiment [1] and in experiment [2] was “inactive” each time.
`CC(C)(COCC1CO1)COCC1CO1` (stereo not given): the Potency result in experiment [1] and in experiment [2] was “inactive” in each case.
`N#CCCC#N`: the Potency result in experiment [1] and in experiment [2] was “inactive” each time.
With `Cc1ccc([N+](=O)[O-])cc1C`, the Potency entry in experiment [1] and in experiment [2] was “inactive” each time.
Regarding `C[C@]12C/C(=C/O)C(=O)C[C@@H]1CC[C@@H]1[C@@H]2CC[C@@]2(C)[C@H]1CC[C@]2(C)O`, the Potency entry in experiment [1] and in experiment [2] was “inactive” throughout.
As to `C=C(C)CCl`, the Potency result in experiment [1] and in experiment [2] was “inactive” throughout.
Regarding `CCCCC(CC)CO[N+](=O)[O-]` (stereo not given), the Potency entry in experiment [1] and in experiment [2] was “inactive” throughout.
Take `Clc1ccc(Oc2ccccc2)cc1`: the Potency result in experiment [1] and in experiment [2] was “inactive” throughout.
Turning to `CC(C)(C)C(O)(CCc1ccc(Cl)cc1)Cn1cncn1` (stereo not given), the Potency result in experiment [1] and in experiment [2] was “inactive” each time.
For `Clc1cccc(Cl)c1Cl`, the Potency result in experiment [1] and in experiment [2] was “inactive” in each case.
As for `COc1ccc(N)cc1`, the Potency entry in experiment [1] and in experiment [2] was “inactive” each time.
In the case of `CCOC(=S)S`, the Potency entry in experiment [1] and in experiment [2] was “inactive” in each case.
`CCc1ccc(C2CCNCC2)cc1`: the Potency entry in experiment [1] and in experiment [2] was “inactive” in each case.
As for `C=C(Cl)CSC(=S)N(CC)CC`, the Potency entry in experiment [1] and in experiment [2] was “inactive” throughout.
`O=C(CCl)CCl`: the Potency result in experiment [1] and in experiment [2] was “inactive” in each case.
With `COc1cc(CC(C)N)cc(OC)c1OC` (stereo not given), the Potency entry in experiment [1] and in experiment [2] was “inactive” throughout.
As for `COC(=O)c1ccc(CBr)cc1`, the Potency result in experiment [1] and in experiment [2] was “inactive” throughout.
`N#Cc1ccc(Cl)cc1`: the Potency result in experiment [1] and in experiment [2] was “inactive” throughout.
Regarding `Oc1ccc(Cl)c(Cl)c1`, the Potency result in experiment [1] and in experiment [2] was “inactive” in each case.
Turning to `Cc1ncc(CNC(=O)N(CCCl)N=O)c(N)n1`, the Potency entry in experiment [1] and in experiment [2] was “inactive” throughout.
Turning to `Oc1ccc2ccc3cccc4ccc1c2c34`, the Potency entry in experiment [1] and in experiment [2] was “inactive” each time.
With `CNC(C)(C)Cc1ccccc1`, the Potency result in experiment [1] and in experiment [2] was “inactive” throughout.
Consider `CC1(C)COP(Oc2ccccc2)OC1`, for which the Potency entry in experiment [1] and in experiment [2] was “inactive” each time.
For the compound `C[C@]12CC[C@H]3[C@@H](CCC4=CC(=O)CC[C@@H]43)[C@@H]1CC[C@@H]2OC(=O)CCc1ccccc1`, the Potency result in experiment [1] and in experiment [2] was “inactive” in each case.
As for `CNC(=O)Oc1cc(C)c(SC)c(C)c1`, the Potency result in experiment [1] and in experiment [2] was “inactive” in each case.
Turning to `COC(=O)[C@@H](N)CCCN/C(N)=N/[N+](=O)[O-]`, the Potency entry in experiment [1] and in experiment [2] was “inactive” each time.
`CCC[N+](CCC)(CCC)CCC`: the Potency entry in experiment [1] and in experiment [2] was “inactive” in each case.
With `ClCCCCBr`, the Potency result in experiment [1] and in experiment [2] was “inactive” each time.
Take `COc1cc(CC(C)N)cc2c1OCO2` (stereo not given): the Potency result in experiment [1] and in experiment [2] was “inactive” each time.
On to `CCC[CH2][Sn]([CH2]CCC)([O]C(C)=O)[O]C(C)=O`, for which the Potency result in experiment [1] and in experiment [2] was “inactive” throughout.
For `CCO/N=C(\CC)C1=C(O)CC(c2c(C)cc(C)cc2C)CC1=O` (stereo not given), the Potency entry in experiment [1] and in experiment [2] was “inactive” each time.
In the case of `O=C(CBr)Nc1ccc(Cl)cc1C(=O)c1ccccc1F`, the Potency entry in experiment [1] and in experiment [2] was “inactive” each time.
As to `BrC(Br)C(Br)(Br)Br`, the Potency result in experiment [1] and in experiment [2] was “inactive” each time.
`CCNC(=O)NC(=O)/C(C#N)=N/OC`: the Potency result in experiment [1] and in experiment [2] was “inactive” throughout.
Take `CN1C(=O)CN=C(c2ccccc2)c2cc(Cl)ccc21`: the Potency result in experiment [1] and in experiment [2] was “inactive” each time.
Regarding `Cc1ccc(C)c2ccccc12`, the Potency result in experiment [1] and in experiment [2] was “inactive” each time.
Turning to `CCC(=O)Nc1ccc(Cl)c(Cl)c1`, the Potency entry in experiment [1] and in experiment [2] was “inactive” throughout.
As for `CCCN(CCOc1c(Cl)cc(Cl)cc1Cl)C(=O)n1ccnc1`, the Potency result in experiment [1] and in experiment [2] was “inactive” throughout.
Take `C[N+](C)(C)C`: the Potency entry in experiment [1] and in experiment [2] was “inactive” throughout.
`O=C(Cc1ccccc1)OCCc1ccccc1`: the Potency result in experiment [1] and in experiment [2] was “inactive” each time.
For the compound `COP(=S)(OC)Oc1nc(Cl)c(Cl)cc1Cl`, the Potency result in experiment [1] and in experiment [2] was “inactive” throughout.
In the case of `CCN(Cc1ccc(Cl)nc1)/C(=C/[N+](=O)[O-])NC`, the Potency entry in experiment [1] and in experiment [2] was “inactive” in each case.
Consider `Oc1ccc(I)cc1`, for which the Potency result in experiment [1] and in experiment [2] was “inactive” in each case.
As to `c1ccc(N=Nc2ccccc2)cc1`, the Potency result in experiment [1] and in experiment [2] was “inactive” each time.
In the case of `C[N+](C)=CCl`, the Potency result in experiment [1] and in experiment [2] was “inactive” throughout.
For `COC(=O)c1ccccc1CS(=O)(=O)NC(=O)Nc1nc(OC)cc(OC)n1`, the Potency result in experiment [1] and in experiment [2] was “inactive” throughout.
For the compound `Cc1cc(Cl)ccc1OCCCC(=O)O`, the Potency entry in experiment [1] and in experiment [2] was “inactive” throughout.
With `CC(=O)/C=C/c1ccc2c(c1)OCO2`, the Potency entry in experiment [1] and in experiment [2] was “inactive” throughout.
As for `CC1(C)C(C=C(Cl)Cl)C1C(=O)OC(C#N)c1ccc(F)c(Oc2ccccc2)c1` (stereo not given), the Potency result in experiment [1] and in experiment [2] was “inactive” in each case.
As for `CCC(C)(CC)c1cc(NC(=O)c2c(OC)cccc2OC)on1`, the Potency result in experiment [1] and in experiment [2] was “inactive” in each case.
As to `NCC(CC(=O)O)c1ccc(Cl)cc1` (stereo not given), in experiment [1], the viability change, negative = cytotoxic was -0.747% [at 0.349 µM]. In experiment [2], the activity change, negative = cytotoxicity was -9.73% [at 0.349 µM].
Regarding `Cc1ccc(N=C=O)cc1N=C=O`, the Potency entry in experiment [1] and in experiment [2] was “inactive” throughout.
Consider `NN=C(N)N`, for which the Potency entry in experiment [1] and in experiment [2] was “inactive” throughout.
Turning to `Oc1ccc(Cc2ccc(O)cc2)cc1`, the Potency entry in experiment [1] and in experiment [2] was “inactive” in each case.
As for `Cc1ccc2c(c1N)C(=O)c1ccccc1C2=O`, the Potency entry in experiment [1] and in experiment [2] was “inactive” throughout.
Turning to `C[N+](C)(C)CC(=O)[O-]`, the Potency entry in experiment [1] and in experiment [2] was “inactive” each time.
As to `CCNc1nc(Cl)nc(NCC)n1`, the Potency entry in experiment [1] and in experiment [2] was “inactive” throughout.
With `CCOP(=S)(OCC)SCCl`, the Potency entry in experiment [1] and in experiment [2] was “inactive” each time.
In the case of `C[N+](C)(C)CC(=O)O`, the Potency result in experiment [1] and in experiment [2] was “inactive” each time.
Regarding `O=NN(CCO)CCO`, the Potency entry in experiment [1] and in experiment [2] was “inactive” in each case.
`C=CC(C)=O`: the Potency entry in experiment [1] and in experiment [2] was “inactive” throughout.
With `COP(=O)(O)OC`, the Potency result in experiment [1] and in experiment [2] was “inactive” each time.
`C=COCCCl`: the Potency entry in experiment [1] and in experiment [2] was “inactive” each time.
With `CCn1cc[n+](C)c1`, the Potency result in experiment [1] and in experiment [2] was “inactive” in each case.
As to `CC1=C2C[C@H]3[C@@H](CC=C4C[C@@H](O)CC[C@@]43C)[C@@H]2CC[C@]12O[C@@H]1C[C@H](C)CN[C@H]1[C@H]2C`, the Potency entry in experiment [1] and in experiment [2] was “inactive” throughout.
For the compound `COc1nc(C)nc(NC(=O)NS(=O)(=O)c2ccccc2Cl)n1`, the Potency result in experiment [1] and in experiment [2] was “inactive” in each case.
As to `CC(C)Nc1nc(Cl)nc(NC(C)C)n1`, the Potency entry in experiment [1] and in experiment [2] was “inactive” each time.
For `CC(C)(c1cc(Cl)c(O)c(Cl)c1)c1cc(Cl)c(O)c(Cl)c1`, the Potency entry in experiment [1] and in experiment [2] was “inactive” each time.
Turning to `CC(C)COC(=O)c1ccccc1C(=O)OCC(C)C`, the Potency result in experiment [1] and in experiment [2] was “inactive” in each case.
On to `CC(C)(C)C(O)C(Oc1ccc(-c2ccccc2)cc1)n1cncn1` (stereo not given), for which the Potency entry in experiment [1] and in experiment [2] was “inactive” throughout.
Turning to `O=C1NC(=O)C(=O)C(=O)N1`, the Potency entry in experiment [1] and in experiment [2] was “inactive” throughout.
On to `C=CC(=C)C`, for which the Potency result in experiment [1] and in experiment [2] was “inactive” throughout.
As to `C=C1C[C@@H]2[C@H](CC[C@]3(C)C(=O)CC[C@@H]23)[C@@]2(C)C=CC(=O)C=C12`, the Potency result in experiment [1] and in experiment [2] was “inactive” in each case.
With `CN(CCCC(O)c1cccnc1)N=O` (stereo not given), the Potency entry in experiment [1] and in experiment [2] was “inactive” throughout.
With `Nc1ccc(Cl)c(Cl)c1`, the Potency entry in experiment [1] and in experiment [2] was “inactive” in each case.
Consider `CCc1cccc(C)c1N(C(=O)CCl)C(C)COC` (stereo not given), for which the Potency entry in experiment [1] and in experiment [2] was “inactive” throughout.
As for `Nn1cnnc1`, the Potency result in experiment [1] and in experiment [2] was “inactive” throughout.
In the case of `ClC1=C(Cl)[C@]2(Cl)[C@@H]3[C@@H](Cl)[C@H](Cl)C[C@@H]3[C@@]1(Cl)C2(Cl)Cl`, the Potency entry in experiment [1] and in experiment [2] was “inactive” throughout.
`Clc1cccc(C(Cl)(Cl)Cl)n1`: the Potency result in experiment [1] and in experiment [2] was “inactive” each time.
On to `[Cl][Sn]([Cl])([Cl])[Cl]`, for which the Potency entry in experiment [1] and in experiment [2] was “inactive” each time.

These data come from PubChem BioAssay (Tox21).
